Laboratory results published in PubChem BioAssay (EPA / NIEHS).
Several values for one entry are separate records, joined by “and”; a condition that tells them apart may be missing. Equal values may be shown once. More than one record can exist for a structure, and the calls need not agree. Activity calls are given as the source filed them. How the source made its calls: active means hit-call score of the fitted dose curve at least 0.9, where 1 is the maximum; inactive means score below 0.9.

Columns and labels:
[1] = read-out: Tissue Factor, F3 (gene 2152); assay: BSK_CASM3C_TissueFactor: BioMAP Diversity Plus: CASM3C Assay for Tissue Factor Biomarker Activity (AID 2283052); details: primary human coronary artery smooth muscle cells; actives raise or lower the signal;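 further: cell surface tissue factor protein level read by ELISA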
[2] = read-out: Interferon-gamma inducible Protein 10 (IP10), CXCL10 (gene 3627); assay: BSK_hDFCGF_IP10: BioMAP Diversity Plus: hDFCGF Assay for Interferon-gamma inducible Protein 10 (IP10) Biomarker Activity (AID 2283053); details: primary human foreskin fibroblasts; actives raise or lower the signal
Outline: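 IP-10 levels, quantified by ELISA, are taken from human foreskin fibroblast cultures 24 h after chemical treatment, with DMSO serving as negative control and baseline for bidirectional analysis.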

[3] = read-out: Urokinase-type plasminogen activator receptor (uPAR), PLAUR (gene 5329); assay: BSK_CASM3C_uPAR: BioMAP Diversity Plus: CASM3C Assay for Urokinase-type plasminogen activator receptor (uPAR) Biomarker Activity (AID 2283054); details: primary human coronary artery smooth muscle cells; actives raise or lower the signal;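 further: cell-surface uPAR protein level quantified by ELISA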
[4] = read-out: Vascular cell adhesion molecule 1 (VCAM1), VCAM1 (gene 7412); assay: BSK_CASM3C_VCAM1: BioMAP Diversity Plus: CASM3C Assay for Vascular cell adhesion molecule 1 (VCAM1) Biomarker Activity (AID 2283055); details: primary human coronary artery smooth muscle cells; actives raise or lower the signal;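 further: VCAM-1 protein level quantified by ELISA on the cells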
[5] = read-out: Collagen III, COL3A1 (gene 1281); assay: BSK_hDFCGF_CollagenIII: BioMAP Diversity Plus: hDFCGF Assay for Collagen III Biomarker Activity (AID 2283056); details: primary human foreskin fibroblasts; actives raise or lower the signal
Outline: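 ELISA readout of Collagen III in human dermal (foreskin) fibroblasts, taken 24 h post-treatment. Gain or loss relative to DMSO vehicle fitted in both directions.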

[6] = read-out: Epidermal growth factor receptor (EGFR), EGFR (gene 1956); assay: BSK_hDFCGF_EGFR: BioMAP Diversity Plus: hDFCGF Assay for Epidermal growth factor receptor (EGFR) Biomarker Activity (AID 2283057); details: primary human foreskin fibroblasts; actives raise or lower the signal
Outline: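 Measured by ELISA: EGFR levels on primary human foreskin fibroblasts 24 h after chemical treatment, analysed relative to DMSO with bidirectional fitting.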

[7] = read-out: Interleukin-8 (IL8), CXCL8 (gene 3576); assay: BSK_hDFCGF_IL8: BioMAP Diversity Plus: hDFCGF Assay for Interleukin-8 (IL8) Biomarker Activity (AID 2283058); details: primary human foreskin fibroblasts; actives raise or lower the signal
Outline: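 IL-8 levels read by ELISA at 24 hours after dosing human skin fibroblast cultures. Parallel SRB staining assessed overt cytotoxicity, and gain or loss of signal was fitted against DMSO control.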

[8] = BSK_hDFCGF_Proliferation: Cell Proliferation Assessment in the BioMAP Diversity Plus: hDFCGF Assay (AID 2283059); details: primary human foreskin fibroblasts;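 further: curves fitted for both rise and fall of signal versus DMSO baseline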
Outline: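 This proliferation readout used SRB total-protein staining of human foreskin fibroblasts […], normalized to DMSO with bidirectional curve fitting.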

[9] = read-out: Macrophage colony-stimulating factor (MCSF), CSF1 (gene 1435); assay: BSK_hDFCGF_MCSF: BioMAP Diversity Plus: hDFCGF Assay for Macrophage colony-stimulating factor (MCSF) Biomarker Activity (AID 2283060); details: primary human foreskin fibroblasts; actives raise or lower the signal
Outline: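 M-CSF levels read by ELISA at 24 h post-dosing in human skin fibroblasts. Parallel cultures stained with SRB assessed cytotoxicity at the same time point; response fitted in both directions against the DMSO baseline.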

[10] = read-out: TIMP metallopeptidase inhibitor 1 (TIMP1), TIMP1 (gene 7076); assay: BSK_hDFCGF_TIMP1: BioMAP Diversity Plus: hDFCGF Assay for TIMP metallopeptidase inhibitor 1 (TIMP1) Biomarker Activity (AID 2283062); details: primary human foreskin fibroblasts; actives raise or lower the signal
Outline: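 TIMP-1 measured by ELISA 24 h after chemical dosing of primary human skin fibroblasts, with gain or loss fitted relative to DMSO. Parallel SRB staining (560 nm) monitored overt cytotoxicity.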

[11] = read-out: Monokine induced gamma interferon (MIG), CXCL9 (gene 4283); assay: BSK_hDFCGF_MIG: BioMAP Diversity Plus: hDFCGF Assay for Monokine induced gamma interferon (MIG) Biomarker Activity (AID 2283063); details: primary human foreskin fibroblasts; actives raise or lower the signal
Outline: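 Human primary foreskin fibroblasts in the hDFCGF system, exposed to test chemical for 24 h; MIG measured by ELISA. Bidirectional curve fitting against DMSO negative control as activity baseline.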

[12] = read-out: Matrix Metallopeptidase 1 (MMP1), MMP1 (gene 4312); assay: BSK_hDFCGF_MMP1: BioMAP Diversity Plus: hDFCGF Assay for Matrix Metallopeptidase 1 (MMP1) Biomarker Activity (AID 2283064); details: primary human foreskin fibroblasts; actives raise or lower the signal
Outline: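 Primary human foreskin fibroblasts exposed to chemicals for 24 h; MMP1 measured by ELISA. Cytotoxicity tracked by SRB staining in parallel cultures; bidirectional fit relative to DMSO.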

[13] = read-out: Vascular cell adhesion molecule 1 (VCAM1), VCAM1 (gene 7412); assay: BSK_hDFCGF_VCAM1: BioMAP Diversity Plus: hDFCGF Assay for Vascular cell adhesion molecule 1 (VCAM1) Biomarker Activity (AID 2283065); details: primary human foreskin fibroblasts; actives raise or lower the signal;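 on AC50: VCAM-1 protein level quantified by ELISA after 24 h chemical exposure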
Outline: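 ELISA readout of VCAM-1 on human dermal fibroblast primary cultures, 24 h after chemical exposure. Gain or loss of signal fitted in both directions against DMSO baseline.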

[14] = read-out: Plasminogen activator inhibitor-1 (PAI1), SERPINE1 (gene 5054); assay: BSK_hDFCGF_PAI1: BioMAP Diversity Plus: hDFCGF Assay for Plasminogen activator inhibitor-1 (PAI1) Biomarker Activity (AID 2283066); details: primary human foreskin fibroblasts; actives raise or lower the signal
Outline: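 PAI-1 levels, determined by ELISA, served as the endpoint in human foreskin fibroblast cultures exposed to compound for 24 h, with DMSO as baseline.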

[15] = read-out: Intercellular Adhesion Molecule 1 (ICAM1), ICAM1 (gene 3383); assay: BSK_KF3CT_ICAM1: BioMAP Diversity Plus: KF3CT Assay for Intercellular Adhesion Molecule 1 (ICAM1) Biomarker Activity (AID 2283067); details: primary human keratinocytes with fibroblasts; actives raise or lower the signal
Outline: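 Cell-surface ICAM-1 was measured by ELISA 24 h after dosing primary human skin keratinocytes co-cultured with fibroblasts. Parallel SRB staining tracked overt cytotoxicity. Gain or loss of signal was fitted relative to DMSO.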

[16] = read-out: Interferon-gamma inducible Protein 10 (IP10), CXCL10 (gene 3627); assay: BSK_KF3CT_IP10: BioMAP Diversity Plus: KF3CT Assay for Interferon-gamma inducible Protein 10 (IP10) Biomarker Activity (AID 2283068); details: primary human keratinocytes with fibroblasts; actives raise or lower the signal
Outline: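 Signal is secreted/surface IP-10 by ELISA in a human primary skin co-culture of keratinocytes and foreskin fibroblasts, taken 24 h post-dosing; DMSO served as negative control.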

[17] = BSK_KF3CT_SRB: Viability Assessment in the BioMAP Diversity Plus: KF3CT Assay (AID 2283069); details: primary human keratinocytes with fibroblasts;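 further: total protein by sulforhodamine B staining as a cytotoxicity measure; read 24 h after compound addition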
Outline: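 Human keratinocyte and foreskin fibroblast co-culture exposed to chemical for 24 h. Total protein measured in parallel cultures by 0.1% sulforhodamine B staining after 10% TCA fixation, read at 560 nm; bidirectional fit relative to DMSO.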

[18] = read-out: Interleukin-1 alpha (IL1a), IL1A (gene 3552); assay: BSK_KF3CT_IL1a: BioMAP Diversity Plus: KF3CT Assay for Interleukin-1 alpha (IL1a) Biomarker Activity (AID 2283070); details: primary human keratinocytes with fibroblasts; actives raise or lower the signal
Outline: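 Primary human keratinocyte plus foreskin fibroblast co-culture, dosed and measured at 24 h in 96-well plates. IL-1a level quantified by ELISA; bidirectional fit relative to DMSO.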

[19] = read-out: TIMP metallopeptidase inhibitor 2 (TIMP2), TIMP2 (gene 7077); assay: BSK_KF3CT_TIMP2: BioMAP Diversity Plus: KF3CT Assay for TIMP metallopeptidase inhibitor 2 (TIMP2) Biomarker Activity (AID 2283071); details: primary human keratinocytes with fibroblasts; actives raise or lower the signal
Outline: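 Keratinocyte–fibroblast co-culture, 24 h exposure; TIMP-2 ELISA, DMSO-normalised bidirectional fit. Parallel SRB (0.1%, TCA-fixed, 560 nm) total-protein staining gauges cytotoxicity.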

[20] = BSK_hDFCGF_SRB: Viability Assessment in the BioMAP Diversity Plus: hDFCGF Assay (AID 2283061); details: primary human foreskin fibroblasts;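 further: cells exposed to compound for 24 h before the read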
Outline: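 Viability was read as total protein: after 10% TCA fixation, wells were stained with 0.1% sulforhodamine B and read at 560 nm. Primary human foreskin fibroblasts were dosed for 24 h, with bidirectional fitting versus DMSO.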

Measured: AC50

C=C(C)C(=O)O[C@H]1C[C@@H]2CC[C@@]1(C)C2(C)C
active: [1] 9.73 µM | [2] 35.2 µM | [3] 9.04 µM | [4] 12.1 µM | [5] 20 µM | [6] 29.4 µM | [7] 35.3 µM | [8] 13.1 µM | [9] 28.4 µM | [10] 20 µM | [11] 34.8 µM | [12] 34.8 µM | [13] 26.4 µM | [14] 12.8 µM | [15] 28.8 µM | [16] 16.9 µM | [17] 14.6 µM

CC(=O)OCCC(C)CC(C)(C)C (centres undefined)
inactive: [1] | [2] | [3] | [4] | [5] | [6] | [7] | [8] | [9] | [10] | [12] | [13] | [14] | [15] | [16] | [17] | [18]

C[C@H]1C[C@@H]2[C@H]([C@@H](O)C[C@@]3(C)[C@H]2CC[C@]3(O)C(=O)CO)[C@@]2(C)C=CC(=O)C=C12
inactive: [1] | [2] | [3] | [5] | [6] | [7] | [8] | [9] | [10] | [13] | [14] | [15] | [17] | [19]
active: [3] 1.2 µM | [4] 860 nM and 150 nM | [12] 150 nM and 626 nM | [14] 0.15 µM

CCCCCCCCCCCCCCCCCC(=O)OCC(CC)CCCC (centres undefined)
inactive: [1] | [2] | [3] | [4] | [5] | [6] | [7] | [8] | [9] | [20] | [10] | [12] | [13] | [14] | [15] | [17] | [19]

COc1cc(C=O)ccc1OC(=O)C(C)C
inactive: [1] | [2] | [3] | [4] | [5] | [6] | [7] | [8] | [9] | [10] | [11] | [12] | [13] | [14] | [15] | [17] | [19]
active: [3] 5.27 µM

O=C1CCCCCCCCCCCCCCO1
inactive: [2] | [6] | [7] | [10] | [12] | [13] | [16] | [17]
active: [1] 28.7 µM | [3] 31.9 µM | [4] 28 µM | [5] 11.4 µM | [8] 2.99 µM | [9] 9.4 µM | [14] 20 µM | [15] 17.9 µM

CCCCC/C=C/C=C/C=O
active: [1] 30.8 µM | [2] 14.5 µM | [3] 32.9 µM | [4] 20 µM | [5] 10.8 µM | [7] 30.1 µM | [8] 4.99 µM | [9] 10.7 µM | [20] 12.7 µM | [10] 12.7 µM | [12] 20 µM | [13] 6.87 µM | [14] 8.82 µM | [15] 29.3 µM | [17] 32.6 µM | [19] 24.3 µM
inactive: [6]

CC1CCC(C(C)CS)CC1S (centres undefined)
inactive: [1] | [6] | [14]
active: [2] 4.25 µM | [3] 20 µM | [4] 28.8 µM | [5] 4.29 µM | [7] 28 µM | [8] 4.84 µM | [9] 6.95 µM | [20] 7.28 µM | [10] 6.08 µM | [12] 9.03 µM | [13] 2.78 µM | [15] 35.5 µM | [16] 20 µM | [17] 13.8 µM

Nc1cc([N+](=O)[O-])ccc1Cl
inactive: [1] | [2] | [3] | [4] | [5] | [6] | [7] | [8] | [9] | [10] | [11] | [12] | [13] | [14] | [15] | [17]

CCCCCCCCCC=O
inactive: [1] | [2] | [3] | [4] | [5] | [6] | [7] | [8] | [9] | [10] | [11] | [12] | [13] | [14] | [15] | [17]

O=C(O)c1ccc([N+](=O)[O-])cc1
inactive: [1] | [2] | [3] | [4] | [5] | [6] | [7] | [8] | [9] | [20] | [10] | [12] | [13] | [14] | [15] | [16] | [17]

CC(=O)[C@H]1CC[C@H]2[C@@H]3CC=C4C[C@@H](O)CC[C@]4(C)[C@H]3CC[C@]12C
active: [4] 9.48 µM | [5] 5.69 µM
inactive: [1] | [2] | [3] | [4] | [5] | [6] | [7] | [8] | [9] | [20] | [10] | [11] | [12] | [13] | [14] | [15] | [17] | [18]

CC(=O)O[C@]1(C(C)=O)CC[C@H]2[C@@H]3C[C@H](C)C4=CC(=O)CC[C@]4(C)[C@H]3CC[C@@]21C
inactive: [1] | [2] | [3] | [4] | [5] | [6] | [7] | [9] | [10] | [11] | [12] | [13] | [14] | [15] | [17] | [18]
active: [8] 0.0802 µM | [16] 2.55 µM
